Only a sample is shown.
aSyn 5UTR act: Activators via SNCA 5'UTR binding, MLPCN. alpha-synuclein 5'UTR reporter, activators screen. activity score, % (tested at 7.5 µM), hits read low. 300,000 compounds, 7.1% hits. AID 1814, 2009; in the data active means activity score below about -60%
Starred values were filed as active, the others as inactive.

SMILES	aSyn 5UTR act
Cc1nc2ncccn2c1-c1csc(Nc2ccc(O)cc2)n1	-67*
O=[N+]([O-])c1ccc(-c2cnc(SCc3ccccc3Cl)[nH]2)cc1	-89*
Cn1c(O)c(N=NC(=O)c2ccccc2O)c2ccccc21	-103*
CSc1ccccc1OCc1cc(C(=O)N2CCN(c3ccccc3)CC2C)no1 (configuration not stated)	-108*
CC[n+]1c(/C=C/c2ccc(OC)c(OC)c2)ccc2ccccc21	-117*
CC(C)(C)n1nc(-c2ccc(Cl)cc2)c2c(N)ncnc21	105
COc1ccc(NC(=O)c2ccc(C)cc2Cl)c([N+](=O)[O-])c1	-131*
CN(Cc1ccccc1)c1ncnc2c1cnn2-c1ccccc1	-169*
Cc1nc2ccc(N)cc2c(=O)n1Cc1ccc(Cl)cc1	-74*
CC1CCCN(c2ncnc3c2cnn3-c2ccccc2)C1 (configuration not stated)	61
c1csc(CSc2nnc3sc4ccccc4n23)c1	-81*
O=C(NCc1cccnc1)c1ccc([N+](=O)[O-])o1	-117*
Cc1cc(OCc2cc(C(=O)N(C)C3CCOC3)no2)cc(C)c1Cl (configuration not stated)	-107*
C/C(=N\NC(=O)c1sccc1-n1cccc1)c1cccs1	-80*
O=C(Nc1ccc([N+](=O)[O-])cc1)Nc1nc(-c2ccc(Cl)s2)cs1	92
Cc1ccc(C2=NNC(C(O)C(O)C(O)CO)S2)cc1 (configuration not stated)	-66*
C=CCn1cccc(C(=O)Nc2ccc(F)cc2)c1=O	-101*
Cc1ccc(-c2cc(-c3ccccc3[N+](=O)[O-])[nH]n2)c(O)c1	-343*
Cc1ccc(-c2csc(NC(=O)N3CCOCC3)n2)cc1	-103*
O=C(Nc1nc2ccccc2[nH]1)C1CCCO1 (configuration not stated)	-79*
C/C(=N\N=C\c1ccc(N(C)C)cc1)c1cccc([N+](=O)[O-])c1	-68*
Fc1cc(F)c2nc(Nc3nc4cc5c(cc4s3)OCO5)sc2c1	-176*
COCCCNC(=S)NNC(=O)C1CC1c1ccc(C(C)(C)C)cc1 (configuration not stated)	-100*
COc1ccc(-c2csc(NC(=O)CSc3nc(SC)ns3)n2)cc1	-102*
Cc1ccc(-c2nc3ccccc3o2)cc1NC(=O)c1ccc2c(c1)OCO2	-151*
SMILES	aSyn 5UTR act
Cc1cccnc1N(C(=O)Nc1cccc(Cl)c1)C1=NCC(C)(C)S1	-66*
CC(=O)c1cccc(NC(=S)NC(=O)c2ccc(C)cc2Cl)c1	-70*
CCOC(=O)COc1cccc2c(=O)n(CC(=O)NCCc3ccccc3)ccc12	-73*
CC(=O)Nc1ccc(N/C=C/C(=O)c2ccc(C)cc2)cc1	-74*
CCc1c(C)sc(NC(=O)c2ccco2)c1C#N	-104*
CCc1c(C)nc2ncnn2c1Nc1ccc(C(C)=O)cc1	-112*
Cc1ccnc(N/C=C/C(=O)c2ccc(Br)cc2)c1	-62*
COc1ccc(-c2cc(=O)n(-c3nc4ccccc4[nH]3)[nH]2)cc1	-68*
CC(=O)Nc1ccc(-c2csc(NCc3ccccc3)n2)cc1	-75*
CCOC(=O)c1c(C)[nH]c(C(=O)Nc2ccc(NC(C)=O)cc2)c1C	89
CCC(C)[C@H](NC(=O)N1CC(=O)Nc2ccccc21)C(=O)Nc1ccccc1C (some centres not stated)	-95*
Cc1ccc(Cn2c(CCNc3nc(-c4ccc(Cl)c([N+](=O)[O-])c4)cs3)nc3cc(Cl)c(Cl)cc32)cc1	-78*
COc1nc(-c2ccccc2)ccc1-c1noc(-c2cccs2)n1	-198*
CCOC(=O)Cc1cc(=O)[nH]c(Nc2nc3ccccc3o2)n1	-83*
O=C(CSc1nc(-c2ccccc2)cs1)NCCN1C(=O)CSC1=O	-71*
CC(C)n1nnnc1SCC(=O)c1ccc2c(c1)OCCO2	-145*
Cc1ccc(/C=N/Nc2ccc(Cl)c(C(=O)O)c2)s1	-153*
O=C(NNC(=S)Nc1ccc(Cl)cc1)c1ccccc1	-87*
O=C1/C(=C/c2cccs2)CCC/C1=C\c1cccs1	-125*
Cc1cc2nnc(SCC(=O)NCc3ccco3)n2c2ccccc12	-184*
Cc1ccc(SCC(=O)Nc2ccc(-c3nnc(-c4ccco4)o3)cc2)cc1	-106*
CC1CCC/C(=N\NC(=S)Nc2ccccc2)C1 (configuration not stated)	-94*
CN(C(=O)c1cc(-c2ccccc2)on1)C1CCCCC1	-188*
Cc1ccc(S(=O)(=O)Nc2ccc(NC(=O)Nc3ccc(F)cc3F)cc2)cc1	78
COc1ccc(NC(=O)c2cc([N+](=O)[O-])ccc2O)cc1	85
SMILES	aSyn 5UTR act
O=C(c1cc(COc2ccc(F)cc2Cl)on1)N1CCCCCC1	-116*
CCCCCC(=O)Nc1ccc(N2CCN(CC)CC2)c(Cl)c1	-152*
CC(C)c1cc(C(=O)NNC(=S)NC2CCCCC2)cs1	-86*
COc1ccc2cc(C(=O)C3CCCN(C(=O)CCc4cnn(C)c4)C3)ccc2c1 (configuration not stated)	-82*
CCOC(=O)c1csc(NC(=O)C2=COCCO2)n1	-87*
CCOC(=O)c1cnc(-c2ccccc2)nc1N(C)C	-241*
Cc1occc1C(=O)N/N=C/c1ccccn1	-84*
COc1ncccc1-c1nnn(-c2ccccc2Br)n1	-88*
O=C(c1cc(COc2ccc(F)cc2F)on1)N1C[C@H]2CC[C@H]1C2	-99*
O=C(Cc1ccccc1)Nc1ccc(-c2nnc(-c3ccco3)o2)cc1	-77*
COc1ccc(-c2nnc(NC(=O)c3ccco3)s2)cc1	-122*
O=[N+]([O-])c1ccc(/C=C/c2ccncc2)cc1	-71*
O=C(Nc1ccc(Cl)cc1)C1=Cc2ccccc2OC1	-150*
COCCN=c1scc(-c2cccs2)n1/N=C(\C)c1ccco1	-153*
Cc1cc2nc(-c3ccc(SCc4ccc(C#N)cc4)nc3)[nH]c2cc1C	-105*
Cc1ccc(OC(=O)COc2ccccc2)c(-n2nc3ccccc3n2)c1	-178*
O=C1C(CSCc2ccccc2)NC(=S)N1c1ccccc1 (configuration not stated)	-68*
COC(=O)Cn1c(=NC(=O)c2cccc(OC)c2)sc2cc(OC)ccc21	-87*
Cc1cccc(OCC2=NS(=O)(=O)c3ccccc3N2)c1	-93*
Cc1cc(C)nc(SCC2COc3ccccc3O2)n1 (configuration not stated)	-71*
COc1ccc(C2C(=O)c3ccccc3C2=O)c(OC)c1	-265*
CC(C)CN1C(=O)c2ccc(NC(=O)c3ccco3)cc2C1=O	-84*
Fc1ccc(-n2nnc(-c3ncc[nH]3)n2)cc1	-126*
COc1ccc(NC(=O)c2oc3ccccc3c2NC(=O)c2ccc3c(c2)OCO3)cc1	-68*
Fc1ccc(CSc2nnc(-c3cccnc3)o2)cc1	-65*
SMILES	aSyn 5UTR act
CCOC(=O)c1ccccc1NC(=O)Cn1c(-c2nonc2N)nc2ccccc21	73
COC(=O)c1ccc(OCCOc2ccccc2)cc1	-131*
Cc1ccccc1OCc1nnc2c3cnn(C)c3ncn12	-187*
Cc1ccc(/C=C2/NC(=O)N(c3ccccc3)C2=O)o1	-105*
CCn1nnnc1SCC(=O)c1ccc2c(c1)OCCO2	-137*
COC(=O)c1ccc(NC(=O)Cc2ccccc2)cc1	-123*
Clc1cc2nc(-c3cccnc3Cl)[nH]c2cc1Cl	-229*
COc1ccc(C(=O)CC(=O)c2ccc(F)cc2)cc1	-165*
Cc1ccc(O)c(NC(=O)c2cc(-c3cccs3)on2)c1	-231*
C=CCn1c2ccccc2c(=O)c2cc(C#CC3(O)CCCCC3)ccc21	-170*
